Source: PubChem BioAssay (Tox21)
Results filed as inconclusive are left out. Calls of active or inactive are those of the source. Unless noted, the call rests on the fitted dose curve; in most records, active means well fitted curve in the direction sought with a large enough effect in the repeat runs; inconclusive means weak or mixed curves; inactive means no such curve, though single readings can be large; an effect the other way counts as inactive or inconclusive.

What was measured:
[1] = qHTS assay to identify small molecule HDAC inhibitors - cell viability counter screen (AID 1259365); further: series mostly up to about 92 µM; nearly all actives have a fitted effect of over 50% in size
How it was run: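 Luminescence from CellTiter-Glo, developed 30min at room temperature, reports viability of wild-type HCT-116 cells treated 2hr with compounds at 37 C and 5% CO2 after overnight plating.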

[2] = qHTS assay to identify small molecule agonists of the sonic hedgehog signaling (Shh) pathway - cell viability counter screen (AID 1259366); further: nearly all actives have a fitted effect of over 50% in size
How it was run: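 Cytotoxicity counter screen run in the same wells as the Shh reporter assay. NIH/3T3 cells carrying a Gli1 response element–driven luciferase were treated with DMSO-dissolved compounds for 24hr, and live-cell protease activity was measured with CellTiter-Fluor.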

[3] = qHTS assay to identify small molecule antagonists of the sonic hedgehog signaling (Shh) pathway - cell viability counter screen (AID 1259367); further: nearly all actives have a fitted effect of over 55% in size
How it was run: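 Seed 3T3 Gli1-Luc cells at 2,000 per well; incubate 4 hr; add compound in DMSO, then conditioned medium; incubate at 37C with 5% CO2; add CellTiter-Fluor after 23 hr; read fluorescence 1 hr later.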

[4] = qHTS assay to identify small molecule agonists of the sonic hedgehog signaling (Shh) pathway (AID 1259368; calls by dose curve; further: series mostly up to about 92 µM; nearly all actives have a fitted effect of over 15% in size)
How it was run: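 NIH/3T3-derived 3T3Gli1-Luc cells carrying a stably integrated Gli1 response element–firefly luciferase reporter were plated, left 4 hr at 37 C, then given compounds in DMSO for 24 hr. Luminescence was read 30 min after adding luciferase reagent.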

[5] = molecular target: Estrogen receptor beta (Homo sapiens) (UniProt Q92731); assay: qHTS assay to identify small molecule agonists of the estrogen receptor beta (ER-beta) signaling pathway (AID 1259377; active means well fitted activation curve with a large enough effect in the signal ratio in the repeat runs, not every such curve was filed as active; the % refers to the signal ratio; further: potency means the concentration at half of the fitted maximal effect)
How it was run: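 HEK293T ER-beta-UAS-bla; 2% charcoal-stripped FBS; cells pre-incubated 6 hr, compound 16 hr, 37C/5% CO2; LiveBLAzer B/G FRET substrate 2 h RT; fluorescence intensity read.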

[6] = qHTS assay to identify small molecule agonists of the androgen receptor (AR) signaling pathway in the presence of an antagonist - cell viability counter screen (AID 1259379); further: series mostly up to about 92 µM; nearly all actives have a fitted effect of over 25% in size
How it was run: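 MDA-kb2 human breast carcinoma cells (stable MMTV-luciferase, AR/GR responsive) were seeded 3,000 cells/well, pre-incubated 5 hr at 37C without CO2, then given 3.0uM nilutamide and compounds at 15 concentrations for 16 hr. Viability was read by CellTiter-Fluor fluorescence.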

[7] = qHTS assay to identify small molecule agonists of the estrogen receptor beta (ER-beta) signaling pathway - cell viability counter screen (AID 1259380); further: nearly all actives have a fitted effect of over 30% in size
How it was run: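 ER-beta-UAS-bla HEK293T cells in medium with 2% charcoal-stripped FBS were preincubated 6 hr at 37C, dosed with compound in DMSO for 16 hr, then after the bla read, CellTiter-Glo was added for 30 min at room temperature; luminescence recorded.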

[8] = molecular target: Androgen receptor (Homo sapiens) (UniProt P10275); assay: qHTS assay to identify small molecule agonists of the androgen receptor (AR) signaling pathway in the presence of an antagonist (AID 1259381; calls by dose curve; further: nearly all actives have a fitted effect of over 15% in size)
How it was run: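 MDA-kb2 human breast carcinoma cells carrying an MMTV-luciferase reporter (AR- and GR-responsive) were treated with compounds at 15 concentrations plus 3.0uM final nilutamide for 16hr at 37C without CO2; luminescence was read after ONE-Glo addition.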

[9] = qHTS assay to identify small molecule antagonists of the estrogen receptor beta (ER-beta) signaling pathway - cell viability counter screen (AID 1259382); further: series mostly up to about 92 µM; nearly all actives have a fitted effect of over 55% in size
How it was run: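 ER-beta-UAS-bla HEK293T cells (2,000/well, 2% charcoal-stripped FBS) were pre-incubated 6 hr at 37C, then given compound plus 1nM final 17-beta-estradiol for 16 hr. Viability was read in the same wells by CellTiter-Glo luminescence after 30 min at room temperature.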

[10] = qHTS assay to identify small molecule agonists or antagonists of the thyroid stimulating hormone receptor (TSHR) signaling pathway - wild type cell line counter screen (AID 1259384; calls by dose curve)
How it was run: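 Wild-type Hek293 cells, 800/well, 18 h at 37C, then compound with Ro20-1724 for 30 min RT. cAMP by HTRF (cAMP-d2/anti-cAMP cryptate), 1 h RT, fluorescence read. 15 concentrations, triplicates.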

[11] = molecular target: Thyrotropin receptor (Homo sapiens) (UniProt P16473); assay: qHTS assay to identify small molecule antagonists of the thyroid stimulating hormone receptor (TSHR) signaling pathway (AID 1259385; calls by dose curve; further: nearly all actives have a fitted effect of over 20% in size)
How it was run: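 TSHR-HEK293 cells (800/well) plated 18 h, then compounds with Ro20-1724 and TSH at 1.5 ng/mL final, 30 min at room temperature. cAMP quantified by HTRF (cAMP-d2/anti-cAMP-cryptate, 1 h); 15 concentrations in triplicate.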

[12] = qHTS assay to identify small molecule agonists of the estrogen receptor alpha (ER-alpha) signaling pathway in the presence of an antagonist - cell viability counter screen (AID 1259386);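 further: series mostly up to about 92 µM; cells exposed to compounds for 22 h at 37 °C before the viability read; nearly all actives have a fitted effect of over 30% in size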
How it was run: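 VM7Luc4E2 cells (endogenous full-length ER-alpha, 4×ERE-luciferase) were held 5 days in phenol red-free medium with 10% charcoal-stripped FBS, plated, then given 10.0nM ICI-182,780 and compounds at 15 concentrations for 22hr at 37C; viability read by CellTiter-Fluor fluorescence.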

[13] = molecular target: Progesterone receptor (Homo sapiens) (UniProt P06401); assay: qHTS assay to identify small molecule agonists of the progesterone receptor (PR) signaling pathway (AID 1346784; calls by dose curve; further: nearly all actives have a fitted effect of over 30% in size)
How it was run: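 Beta-lactamase reporter read-out: after 16 hr compound treatment at 37C and a further 2 hr at room temperature with LiveBLAzer B/G FRET substrate, fluorescence was measured in PR-UAS-bla HEK 293T cells grown in 2% charcoal-stripped serum.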

[14] = qHTS assay to identify small molecule agonists of the progesterone receptor (PR) signaling pathway - cell viability counter screen (AID 1346799; calls by dose curve; further: nearly all actives have a fitted effect of over 45% in size)
How it was run: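 Luminescence from CellTiter-Glo, added after the beta-lactamase FRET read in the same wells, gave cytotoxicity in PR-UAS-bla HEK293T cells treated with compounds for 16 hr at 37C.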

[15] = qHTS assay to identify small molecule antagonists of the TGF-beta/Smad signaling pathway - cell viability counter screen (AID 1346824); further: nearly all actives have a fitted effect of over 50% in size
How it was run: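 SBE-bla HEK 293T cells, incubated overnight, then compound plus 0.25 ng/mL TGF-beta1 (stock added) for 5 hr at 37 C. Viability was read in the same wells by CellTiter-Glo luminescence after 30 min at room temperature.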

[16] = qHTS assay to identify small molecule antagonists of the sonic hedgehog signaling (Shh) pathway (AID 1259369; calls by dose curve; further: nearly all actives have a fitted effect of over 45% in size)
How it was run: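 NIH/3T3-derived 3T3Gli1-Luc cells with stably integrated Gli1-Luc reporter were preincubated 4hr at 37 C, then given compounds in DMSO plus Shh conditioned medium and incubated 24hr. Firefly luciferase luminescence read after 30min reagent at room temperature.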

[17] = molecular target: Estrogen receptor beta (Homo sapiens) (UniProt Q92731); assay: qHTS assay to identify small molecule antagonists of the estrogen receptor beta (ER-beta) signaling pathway (AID 1259378; active means well fitted inhibition curve with a large enough effect in the signal ratio in the repeat runs, not every such curve was filed as active; the % refers to the signal ratio)
How it was run: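 ER-beta-UAS-bla HEK293T cells in 2% charcoal-stripped FBS medium treated with compound plus 1nM final 17-beta-estradiol for 16 hr at 37C. Beta-lactamase reporter read by FRET substrate fluorescence after 2 hours at room temperature.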

[18] = molecular target: Estrogen receptor (Homo sapiens) (UniProt P03372); assay: qHTS assay to identify small molecule agonists of the estrogen receptor alpha (ER-alpha) signaling pathway in the presence of an antagonist (AID 1259383; calls by dose curve; further: top concentration of the series differs between compounds; nearly all actives have a fitted effect of over 15% in size)
How it was run: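 VM7Luc4E2 cells (endogenous full-length ER-alpha, 4×ERE-luciferase) were precultured 5 days in phenol red-free medium with 10% charcoal-stripped FBS, given 10.0nM ICI-182,780 (final), then treated with compounds at 15 concentrations for 22hr at 37C; luminescence read with ONE-Glo.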

[19] = molecular target: Progesterone receptor (Homo sapiens) (UniProt P06401); assay: qHTS assay to identify small molecule antagonists of the progesterone receptor (PR) signaling pathway (AID 1346795; active means well fitted inhibition curve with a large enough effect in the signal ratio in the repeat runs, not every such curve was filed as active; the % refers to the signal ratio; further: potency means the concentration at half of the fitted maximal effect)
How it was run: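 Read-out is fluorescence from the LiveBLAzer B/G FRET substrate, cleaved by a UAS-controlled beta-lactamase in PR-UAS-bla HEK293T cells after 16 hr exposure to compound plus 1 nM promegestone (final), followed by 2 hr at room temperature.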

[20] = qHTS assay to identify small molecule antagonists of the progesterone receptor (PR) signaling pathway - cell viability counter screen (AID 1346798);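 further: HEK293T PR-UAS-bla cells stimulated with the agonist R5020; series mostly up to about 92 µM; nearly all actives have a fitted effect of over 50% in size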
How it was run: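 HEK293T PR-UAS-bla, 2% charcoal-stripped FBS; 4 hr pre-plate; cpd + R5020, 16 h 37C; LiveBLAzer read first; then CellTiter-Glo 30 min RT, luminescence.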
On the % scale 0 is the no-effect control and ±100 the full control effect.

Sequence of Thyrotropin receptor (Homo sapiens) (P16473 whole entry, looked up): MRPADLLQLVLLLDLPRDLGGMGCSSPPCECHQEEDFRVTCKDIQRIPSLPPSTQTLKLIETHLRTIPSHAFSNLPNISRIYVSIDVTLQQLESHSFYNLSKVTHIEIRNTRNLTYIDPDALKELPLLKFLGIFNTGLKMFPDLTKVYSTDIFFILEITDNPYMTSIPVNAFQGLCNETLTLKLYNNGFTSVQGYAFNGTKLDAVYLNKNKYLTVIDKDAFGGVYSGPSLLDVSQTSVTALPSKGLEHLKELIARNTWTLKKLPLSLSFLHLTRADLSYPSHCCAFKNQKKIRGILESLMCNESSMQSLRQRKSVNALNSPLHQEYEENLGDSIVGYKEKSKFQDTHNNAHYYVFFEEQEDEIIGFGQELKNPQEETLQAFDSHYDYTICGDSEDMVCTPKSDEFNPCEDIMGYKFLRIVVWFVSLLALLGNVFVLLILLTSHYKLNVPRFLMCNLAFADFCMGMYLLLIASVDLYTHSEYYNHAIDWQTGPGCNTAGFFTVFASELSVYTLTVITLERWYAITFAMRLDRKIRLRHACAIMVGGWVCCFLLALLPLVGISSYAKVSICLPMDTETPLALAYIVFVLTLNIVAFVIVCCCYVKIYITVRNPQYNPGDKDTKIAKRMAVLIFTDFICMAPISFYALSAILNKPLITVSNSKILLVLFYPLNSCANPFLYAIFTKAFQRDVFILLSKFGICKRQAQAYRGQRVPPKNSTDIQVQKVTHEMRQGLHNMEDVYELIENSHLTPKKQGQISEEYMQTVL
Sequence of Estrogen receptor (Homo sapiens) (P03372 whole entry, looked up): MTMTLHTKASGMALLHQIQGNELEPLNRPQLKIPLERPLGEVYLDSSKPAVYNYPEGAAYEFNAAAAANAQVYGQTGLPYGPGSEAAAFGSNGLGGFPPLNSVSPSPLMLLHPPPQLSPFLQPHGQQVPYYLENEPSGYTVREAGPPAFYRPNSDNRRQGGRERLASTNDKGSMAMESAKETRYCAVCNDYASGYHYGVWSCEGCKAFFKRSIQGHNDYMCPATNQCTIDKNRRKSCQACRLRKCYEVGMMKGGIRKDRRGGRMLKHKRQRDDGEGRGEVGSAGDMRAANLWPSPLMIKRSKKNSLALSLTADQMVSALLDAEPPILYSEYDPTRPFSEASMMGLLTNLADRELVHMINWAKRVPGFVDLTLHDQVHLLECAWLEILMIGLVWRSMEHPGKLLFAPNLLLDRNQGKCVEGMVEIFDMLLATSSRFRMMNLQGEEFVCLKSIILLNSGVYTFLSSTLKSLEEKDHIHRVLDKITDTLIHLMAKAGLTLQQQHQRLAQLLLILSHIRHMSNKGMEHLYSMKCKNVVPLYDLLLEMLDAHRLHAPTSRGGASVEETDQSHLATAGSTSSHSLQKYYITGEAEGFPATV
Sequence of Estrogen receptor beta (Homo sapiens) (Q92731 whole entry, looked up): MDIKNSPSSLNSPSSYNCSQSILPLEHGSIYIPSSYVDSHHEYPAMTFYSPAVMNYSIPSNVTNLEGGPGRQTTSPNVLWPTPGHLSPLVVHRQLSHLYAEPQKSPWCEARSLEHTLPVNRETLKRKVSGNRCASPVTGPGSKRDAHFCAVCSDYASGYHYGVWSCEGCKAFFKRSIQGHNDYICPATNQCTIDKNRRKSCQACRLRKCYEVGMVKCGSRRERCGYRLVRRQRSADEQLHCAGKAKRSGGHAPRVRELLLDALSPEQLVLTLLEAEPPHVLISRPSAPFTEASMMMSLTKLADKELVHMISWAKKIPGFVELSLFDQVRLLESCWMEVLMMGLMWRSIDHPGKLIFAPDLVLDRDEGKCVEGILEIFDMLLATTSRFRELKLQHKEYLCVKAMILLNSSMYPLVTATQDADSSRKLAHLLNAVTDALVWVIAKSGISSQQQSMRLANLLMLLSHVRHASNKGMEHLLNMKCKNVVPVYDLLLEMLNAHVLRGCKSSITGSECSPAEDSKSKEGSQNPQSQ
Sequence of Androgen receptor (Homo sapiens) (P10275 whole entry, looked up): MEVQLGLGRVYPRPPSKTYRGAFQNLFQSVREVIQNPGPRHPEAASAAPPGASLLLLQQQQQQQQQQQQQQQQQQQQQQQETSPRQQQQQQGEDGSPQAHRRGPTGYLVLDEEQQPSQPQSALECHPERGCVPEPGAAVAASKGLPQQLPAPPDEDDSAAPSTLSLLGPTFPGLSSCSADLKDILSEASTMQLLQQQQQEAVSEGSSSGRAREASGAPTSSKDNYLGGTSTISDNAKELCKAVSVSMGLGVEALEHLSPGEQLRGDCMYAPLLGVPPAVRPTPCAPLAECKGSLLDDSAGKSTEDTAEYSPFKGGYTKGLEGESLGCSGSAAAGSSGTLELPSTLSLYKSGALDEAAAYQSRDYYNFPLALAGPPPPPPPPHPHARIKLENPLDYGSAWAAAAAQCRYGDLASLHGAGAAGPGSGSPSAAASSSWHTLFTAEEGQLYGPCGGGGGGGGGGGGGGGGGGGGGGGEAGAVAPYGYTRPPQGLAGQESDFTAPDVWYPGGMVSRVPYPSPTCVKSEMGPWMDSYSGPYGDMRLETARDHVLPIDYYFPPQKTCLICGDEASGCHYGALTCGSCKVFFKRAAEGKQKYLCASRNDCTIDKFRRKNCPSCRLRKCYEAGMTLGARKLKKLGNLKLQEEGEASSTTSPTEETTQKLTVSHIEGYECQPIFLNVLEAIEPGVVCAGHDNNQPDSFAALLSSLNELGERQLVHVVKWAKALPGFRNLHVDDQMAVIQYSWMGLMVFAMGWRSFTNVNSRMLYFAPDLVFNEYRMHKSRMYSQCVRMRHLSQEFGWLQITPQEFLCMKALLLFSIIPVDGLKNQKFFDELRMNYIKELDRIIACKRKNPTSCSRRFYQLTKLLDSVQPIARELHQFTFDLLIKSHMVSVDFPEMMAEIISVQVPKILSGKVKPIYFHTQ
Sequence of Progesterone receptor (Homo sapiens) (P06401 whole entry, looked up): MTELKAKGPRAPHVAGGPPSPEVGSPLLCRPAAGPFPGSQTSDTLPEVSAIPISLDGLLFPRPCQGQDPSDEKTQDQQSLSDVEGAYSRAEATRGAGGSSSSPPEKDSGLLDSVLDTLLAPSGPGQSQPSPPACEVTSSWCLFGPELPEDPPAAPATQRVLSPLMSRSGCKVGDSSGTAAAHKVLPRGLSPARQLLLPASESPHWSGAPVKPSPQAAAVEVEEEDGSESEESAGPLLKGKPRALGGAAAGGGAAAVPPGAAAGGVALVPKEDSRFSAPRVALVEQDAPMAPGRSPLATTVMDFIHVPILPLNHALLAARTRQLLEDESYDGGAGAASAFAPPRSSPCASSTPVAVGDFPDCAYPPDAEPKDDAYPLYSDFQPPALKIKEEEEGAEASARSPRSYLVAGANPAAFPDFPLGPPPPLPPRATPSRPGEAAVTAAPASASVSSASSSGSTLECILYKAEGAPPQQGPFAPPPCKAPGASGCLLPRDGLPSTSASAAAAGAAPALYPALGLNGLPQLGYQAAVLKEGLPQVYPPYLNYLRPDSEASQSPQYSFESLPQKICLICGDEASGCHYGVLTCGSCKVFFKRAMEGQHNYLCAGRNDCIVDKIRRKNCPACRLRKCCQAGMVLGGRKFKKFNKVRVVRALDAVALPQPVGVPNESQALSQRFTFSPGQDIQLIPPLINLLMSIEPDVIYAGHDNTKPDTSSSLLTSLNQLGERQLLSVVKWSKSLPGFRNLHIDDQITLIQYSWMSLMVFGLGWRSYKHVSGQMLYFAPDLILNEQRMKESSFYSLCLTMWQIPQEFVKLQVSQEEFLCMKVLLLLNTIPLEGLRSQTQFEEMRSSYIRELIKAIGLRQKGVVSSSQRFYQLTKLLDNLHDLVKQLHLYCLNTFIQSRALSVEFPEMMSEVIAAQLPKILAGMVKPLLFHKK

O=C(c1ccccc1)c1cccc(O)c1
active: Potency [5] 12.4 µM
inactive: outcome [1] | outcome [2] | outcome [3] | outcome [4] | outcome [6] | Potency [7] | outcome [8] | outcome [9] | outcome [10] | outcome [11] | outcome [12] | Potency [13] | Potency [14] | outcome [15]

NC[C@H]1O[C@H](O[C@H]2[C@H](O)[C@@H](O[C@H]3O[C@H](CO)[C@@H](O)[C@H](N)[C@H]3O)[C@H](N)C[C@@H]2N)[C@H](N)[C@@H](O)[C@@H]1O
inactive: activity change, negative = cytotoxicity [1] -0.176% [at 19 µM] | viability change, negative = cytotoxic [2] 0.901% [at 19 µM] | viability change, negative = cytotoxic [3] 3.49% [at 19 µM] | activity change [4] 0.032% [at 18.9 µM] | activity change, negative = inhibition [16] 16.7% [at 19 µM] | activity change, negative = cytotoxicity [6] -5.29% [at 19 µM] | activity change, negative = cytotoxicity [7] 2.53% [at 19 µM] | activity change, negative = cytotoxicity [9] 7.91% [at 19 µM] | cAMP activity change [10] 2.25% [at 18.9 µM] | activity change, negative = inhibition [11] 4.59% [at 19 µM] | activity change, negative = cytotoxicity [12] 10% [at 19 µM] | viability change, negative = cytotoxic [15] 6.71% [at 15.8 µM]

C/C(=N\O)c1ccc(OCC(=O)N2CCCCC2)cc1
inactive: outcome [1] | outcome [2] | outcome [3] | Potency [16] | Potency [5] | outcome [17] | outcome [6] | Potency [7] | outcome [8] | outcome [9] | Potency [18] | outcome [10] | outcome [11] | outcome [12] | Potency [13] | Potency [19] | outcome [20] | Potency [14] | outcome [15]

N#Cc1ccccc1C#N
inactive: outcome [1] | outcome [2] | outcome [3] | outcome [4] | Potency [16] | outcome [6] | outcome [8] | outcome [9] | Potency [18] | outcome [12] | Potency [13] | Potency [19] | outcome [20] | Potency [14] | outcome [15]

COC(=O)c1c(C)cc(O)c(C)c1O
active: Potency [19] 19.3 µM
inactive: outcome [1] | outcome [2] | outcome [3] | outcome [4] | Potency [5] | outcome [17] | outcome [6] | Potency [7] | Potency [18] | outcome [12] | Potency [13] | outcome [20] | outcome [15]

C=CC(=O)CC
inactive: outcome [1] | outcome [2] | outcome [3] | outcome [4] | Potency [5] | outcome [17] | outcome [6] | Potency [7] | outcome [9] | outcome [10] | outcome [11] | outcome [12] | Potency [13] | Potency [19] | outcome [20] | Potency [14] | outcome [15]

Nc1nc(Cl)cc(Cl)n1
inactive: outcome [1] | outcome [2] | outcome [3] | outcome [4] | Potency [5] | outcome [17] | outcome [6] | Potency [7] | outcome [9] | Potency [18] | outcome [12] | Potency [19] | outcome [20] | outcome [15]

Cc1ccc(O)c([N+](=O)[O-])c1
inactive: outcome [1] | outcome [2] | outcome [3] | outcome [4] | Potency [16] | outcome [6] | Potency [18] | outcome [12] | Potency [19] | outcome [15]

CCCC(=O)CC
inactive: outcome [1] | outcome [2] | outcome [3] | outcome [4] | Potency [5] | outcome [17] | outcome [6] | Potency [7] | outcome [9] | Potency [18] | outcome [10] | outcome [11] | outcome [12] | Potency [13] | outcome [20] | outcome [15]
